Assay outcomes (PubChem)
Only some compounds are listed: those with a hit (about 21% of all), similar ones and a draw of the others.
TDP1 cell CPT – growth inhibition of DT40 Tdp1-/-;hTDP1 cells with camptothecin (screen for TDP1 inhibitors); chicken DT40 Tdp1-/-;hTDP1 cells + 20 nM CPT, ATP luminescence, 48 h; Potency, µM (series often up to 46.2 µM), for inactives: top-dose activity change, negative = growth inhibition, hits mostly inhibitors; actives 12% (n = 420,000); AID 686979; also: potency is read from the fitted curve at half-maximal effect; % is scaled to controls: 0 for no effect and ±100 for the full control effect; nearly all actives have a fitted effect of over 55% in size
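Cell growth measured by CellTiter-Glo luminescence after a minimum 48 h, 37 C compound exposure with 20 nM CPT in Tdp1-knockout DT40 cells stably expressing hTDP1, seeded 400/well; qHTS titration format.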
DRD3 antagonist – antagonists of human D3 dopamine receptor. actives 2.5% (n = 360,000). AID 652054. max response, negative = inhibition, %. P35462. D3R cells, DiscoveRx beta-arrestin luminescence, antagonist mode; active compounds read low; in the data active = max response below about -50%; inconclusive = no clear call, values can overlap the other calls; also: % is scaled to controls: 0 for no effect and ±100 for the full control effect
Target sequence (P35462 whole entry, looked up): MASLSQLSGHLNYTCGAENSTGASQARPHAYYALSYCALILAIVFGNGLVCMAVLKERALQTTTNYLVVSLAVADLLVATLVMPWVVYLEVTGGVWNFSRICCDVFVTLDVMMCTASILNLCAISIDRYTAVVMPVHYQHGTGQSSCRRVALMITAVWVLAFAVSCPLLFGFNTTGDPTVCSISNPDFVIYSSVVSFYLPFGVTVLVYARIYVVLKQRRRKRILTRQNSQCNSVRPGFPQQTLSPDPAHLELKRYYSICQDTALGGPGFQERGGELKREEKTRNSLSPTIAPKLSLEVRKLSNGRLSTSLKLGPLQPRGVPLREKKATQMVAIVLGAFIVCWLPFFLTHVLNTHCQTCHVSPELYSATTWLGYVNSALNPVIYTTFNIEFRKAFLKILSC
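Cells plated overnight at 1500 cells/well, then exposed to library compounds with dopamine controls for 90 minutes at 37 degrees C. DiscoveRx reagent added for 30–60 minutes at room temperature; luminescence read, quantitative HTS format.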
TDP1 cell noCPT – qHTS for Inhibitors of human tyrosyl-DNA phosphodiesterase 1 (TDP1): qHTS in cells in absence of CPT | Potency, µM (top dose mostly 46.2 µM), for inactives: top-dose activity change, negative = growth inhibition, actives largely listed as inhibitors | AID 686978, 2013 | DT40 Tdp1-/- hTDP1 cells, no CPT, ATP luminescence, 48 h | actives 15% (n = 420,000); also: potency is read from the fitted curve at half-maximal effect; % is scaled to controls: 0 for no effect and ±100 for the full control effect; nearly all actives have a fitted effect of over 55% in size
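Growth of hTDP1-complemented DT40 Tdp1-knockout cells is measured by ATP luminescence after at least 48 hr compound exposure at 37 °C, with DMSO substituting for the 20 nM CPT used in the parallel screen.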
IL-1B inflam inh – blocks inflammasome-driven IL-1 beta release; THP-1 LPS/ATP IL-1B secretion, AlphaLISA, 16 h; active compounds read low; activity change, % at 57.5 µM; actives 4.7% (n = 360,000); AID 743279; in the data active = activity change below about -50%; inconclusive = mostly about -30% to -49%; also: % is scaled to controls: 0 for no effect and ±100 for the full control effect
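THP-1 cells pretreated 1 hr with compounds (up to 57.5 uM final), then stimulated with LPS (250 ng/mL final) plus ATP (1.25 mM final); secreted IL-1B measured by AlphaLISA after 16 hr, decreased signal indicating inhibition.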
ClpP mod – qHTS Assay for Activators of ClpP | purified B. subtilis ClpP, FRET peptide cleavage, 20 min | Potency, µM (doses to about 57.5 µM), for the others: at the top dose activity change, negative = active | actives 1.9% (n = 340,000); active = well fitted falling curve with a large enough effect; inconclusive = small, poorly fitted or top-dose-only effect; inactive = no such curve, though single readings can be large or run the other way; also: potency is read from the fitted curve at half-maximal effect; the source files actives as falling curves though it sought activators and does not explain the sign; nearly all actives have a fitted effect of over 65% in size
Target sequence (P80244 whole entry, looked up): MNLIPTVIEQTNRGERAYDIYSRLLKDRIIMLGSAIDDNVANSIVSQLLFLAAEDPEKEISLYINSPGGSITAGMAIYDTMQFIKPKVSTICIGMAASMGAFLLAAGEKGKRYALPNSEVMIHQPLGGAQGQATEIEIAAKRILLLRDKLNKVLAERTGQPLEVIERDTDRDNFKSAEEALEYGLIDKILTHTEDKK
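Purified B. subtilis ClpP, 10 microg/mL final in Tris/HCl pH8 with KCl, BSA, glycerol and Tween-20, cleaved an Abz/nitrotyrosine-quenched decapeptide. Fluorescence (ex 320, em 430) was read at 0 and 20 min at room temperature. Delta was normalized to 5.8 microM ADEP and DMSO/no-enzyme controls.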
D3 ag – activates the human D3 dopamine receptor. actives 0.58% (n = 410,000). AID 652048. P35462. max activation, %. D3R DiscoveRx beta-arrestin cells, luminescence, 90 min; in the data active = max activation above about 30%; also: 0% is about no effect
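Cells at 1500/well, incubated overnight, then treated with pinned compounds (dopamine as control) for 90 min at 37 degrees C. DiscoveRx reagent added for 30 - 60 minutes at room temperature; luminescence read.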
Numbers without * were called inactive; ? = inconclusive; . = not tested or not shown; [ ] = another dose, or the depositor's remark. Unless noted, calls follow the shape of the dose curve; as a rule, active = well fitted inhibition curve with a large enough effect; inconclusive = small, poorly fitted or top-dose-only effect; inactive = flat fitted curve, though single readings scatter.

SMILES | TDP1 cell CPT | DRD3 antagonist | TDP1 cell noCPT | IL-1B inflam inh | ClpP mod | D3 ag
O=[N+]([O-])c1cc(F)cc(F)c1Nc1ccc(F)cc1 | -20% | -21 | -5% | -1 | . | -3
CCCCN(CC)Cc1ccc(CNC(=S)Nc2cccc(F)c2)o1 | ? | -25 | 23µM* | -16 | . | -16
Cc1ccc(/C=C/c2nc3ccccc3[nH]2)o1 | 23µM* | -3 | 16µM* | -73* | . | -2
COc1ccc(C(C(=O)NCC2CCCO2)N(C(=O)CNC(=O)c2cccs2)c2ccc(C)cc2)cc1OC (configuration not stated) | 12% | -6 | 7% | 6 | . | 5
COc1ccccc1Nc1nn2c(=O)c3ccc(C(=O)NC4CCC(C)CC4)cc3nc2s1 (configuration not stated) | 5.8µM* | . | 5.2µM* | . | 2% | -14
Cc1ccc(C)c(NC(=O)CN(C)C(=O)CN2C(=O)C3CCCCC3C2=O)c1 (configuration not stated) | -15% | -9 | -3% | 16 | 1% | -6
Cc1ccccc1NC(=O)Nc1nc(C(N)c2ccccc2)cs1 (configuration not stated) | ? | -2 | ? | ? | -3% | -2
COc1c(C)cc(C(=O)C2CCCN(C(=O)c3ccc4cc[nH]c4c3)C2)cc1C (configuration not stated) | 2% | 5 | -28% | -22 | . | -5
O=C(CSc1nc(C(F)(F)F)cc(=O)[nH]1)N1CCC(Cc2ccccc2)CC1 | -11% | ? | 12µM* | -19 | . | -29
Cc1[nH]c2ccccc2c1C(O)CN1CCC2(CC1)OCCO2 (configuration not stated) | ? | -2 | 16µM* | 0 | -3% | -5
CC1CCC(C(=O)c2c(O)c3ccccc3oc2=O)CC1 (configuration not stated) | 18µM* | ? | 18µM* | -94* | 0% | 1
CSc1ccc(C2C(C#N)=C(N)N(c3ccccc3)C3=C2C(=O)CCC3)cc1 (configuration not stated) | -13% | -28 | -28% | -6 | -1% | 2
Cc1ccc2nc(N/N=C\c3ccc([N+](=O)[O-])o3)nc(-c3ccccc3)c2c1 | 23µM* | 13 | ? | -59* | 1% | -8
Cc1nc2c(OCc3ccc(Cl)cc3Cl)cccn2c1N(C)Cc1cccs1 | ? | -71* | ? | ? | ? | -17
CNC(=O)[C@H]1O[C@@H](n2cnc3c(NCc4ccc(N)cc4)ncnc32)[C@H](O)[C@@H]1O | 2% | . | 0% | . | . | .
O=C(c1cccs1)N1C[C@@H](O)[C@H](n2cc(C3CC3)nn2)C[C@@H]1c1ccc(Cl)cc1 | -3% | -3 | -32% | 11 | 1% | 2
CCCCc1c(-c2ccccc2OC)ncn1CCc1ccc(OC)cc1 | 18µM* | 5 | 23µM* | -79* | -3% | -1
CCOC(=O)c1sc2ccc(S(=O)(=O)N3CC(C)CC(C)C3)cc2c1N (configuration not stated) | ? | -4 | 13µM* | 18 | 32% | 6
CC(=O)c1ccc(NC(=O)CN2C(=O)c3cccnc3Sc3ccccc32)cc1 | ? | . | ? | . | -17% | 1
O=C(Nc1ccc(N2CCOCC2)c(S(=O)(=O)Nc2ccc(Cl)cc2)c1)c1ccc(=O)[nH]n1 | -22% | -10 | -16% | -56* | -3% | 8
CC(Nc1nc(=S)nc(Nc2ccc(F)cc2)[nH]1)c1ccccc1 (configuration not stated) | 21µM* | -2 | ? | 16 | -1% | -4
Cc1cc(NC(=O)Cn2cnc3sc(C)c(C)c3c2=O)no1 | -3% | 0 | -10% | 15 | -10% | -10
CN(C(=O)CSc1nc(N)c2c3c(sc2n1)CSC(C)(C)C3)c1ccccc1 | 16µM* | 6 | 16µM* | -55* | ? | -3
COc1cc(CCC(=O)Nc2cc(S(=O)(=O)N3CCOCC3)ccc2OC(C)C)cc(OC)c1OC | -7% | -21 | -26% | -10 | 1% | -5
CCOc1ccc(S(=O)(=O)c2c(C(=O)c3ccc(C)c(C)c3)cnc3ccccc23)cc1 | 16µM* | . | 15µM* | . | -7% | -4
SMILES | TDP1 cell CPT | DRD3 antagonist | TDP1 cell noCPT | IL-1B inflam inh | ClpP mod | D3 ag
CC1(C(=O)Nc2ccc(S(=O)(=O)Nc3ncccn3)cc2)CCCC1 | 9% | 0 | -17% | 15 | 0% | 5
C=CCC1(CC=C)CCCN1C(=O)c1cc(COc2ccccc2SC)on1 | ? | -9 | 21µM* | -1 | -2% | -12
O=C(COC(=O)c1c(F)cccc1F)Nc1ccc(N2CCCCC2)cc1 | 7% | 12 | 10% | 11 | 2% | 6
COc1ccc(C(CCN2CCCCC2)c2c(O)cc(OC)cc2OC)cc1 (configuration not stated) | 18µM* | -12 | 18µM* | -24 | 0% | -13
O=C1C2C3C=CC(C4CC34)C2C(=O)N1/N=C/c1c[nH]c2ccccc12 (configuration not stated) | -23% | 14 | -8% | ? | . | 13
Cc1cc(OC(C)C(=O)Nc2ccncc2)ccc1Cl (configuration not stated) | 13µM* | 23 | 23µM* | 20 | 2% | 4
CCCCNC(=O)c1onc(CSc2cccc3ccccc23)c1C(=O)O | ? | -12 | -2% | 12 | 2% | 7
Cc1cc(C(=O)C(C)OC(=O)C2=NNC(=O)CC2)c(C)n1-c1ccc(OC(F)F)cc1 (configuration not stated) | ? | 0 | 21µM* | -10 | 20µM* | 0
CC1CN(Cc2cn(C)nc2-c2ccc(Oc3ccccc3)cc2)CCN1C (configuration not stated) | ? | -5 | ? | -64* | -2% | -3
COc1ccc(CNC(=O)C[C@H]2C[C@H](C(=O)N3CCOCC3)[C@@]3(CCC4CCCC4)c4[nH]c5cc(-c6ccco6)ccc5c4CCN3C2=O)cc1OC | 18µM* | ? | ? | ? | 4% | -33
Cc1cnc(NC(=O)c2cc(-c3ccccc3)nn2-c2ccccc2)s1 | -2% | 16 | -21% | -2 | -2% | 2
O=C(C1CCC(Cn2c(=O)c3sccc3n(Cc3ccc(F)cc3)c2=O)CC1)N1CCOCC1 (configuration not stated) | 23µM* | . | 18µM* | . | 1% | 9
COc1cc(-c2cc(C(=O)Nc3ccncc3)c3ccccc3n2)cc(OC)c1OC | 2.9µM* | 43 | 1.3µM* | -50* | 0% | 9
CCC(=O)N1c2ccc(S(=O)(=O)N3CCOCC3)cc2CC1C (configuration not stated) | -3% | 1 | -4% | -1 | 1% | -17
COc1ccc(-c2cc(C(=O)N/N=C/c3ccc4c(c3)OCO4)c3ccccc3n2)c(OC)c1 | 9.2µM* | -11 | 1.8µM* | -17 | -22% | -11
COc1ccc(NC(=O)c2cc3c(COC(C)=O)cnc(C)c3oc2=Nc2cccc(C(=O)O)c2)c(OC)c1 | -23% | 1 | 26µM* | 19 | 0% | 1
O=C(NCc1ccccc1Cl)C(=O)NCC1OCCN1S(=O)(=O)c1cccs1 (configuration not stated) | 5% | 8 | -21% | 0 | . | 0
O=C(Nc1ccc(OCC(F)(F)C(F)F)c(C(F)(F)F)c1)c1ccc(Cl)cc1 | 23µM* | -1 | ? | -104* | -8% | -7
